Laboratory results published in PubChem BioAssay AID1159580 (chemical genetic matrix, 2015).
“And” between values parts separate entries of the source, which are not always exact repeats. Identical values can stand only once. Among all 5,500 compounds or so, about 2,000 (36%) were called active. About 18% were inconclusive and are not listed. Cut-off read from the data, not from the text of the source: active = normalized growth mostly below about 0.91 (no sharp cut-off); inconclusive = no clear call, values can overlap the other calls; inactive = mostly above about 0.92. Some of the results follow.

Assay: chemical genetic growth profiling, strain panel (AID 1159580);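 note: tested at 20 µM; growth read once vehicle control cultures reached saturation at 30 °C; 1 = growth at the plate median or of vehicle wells; lower values mean less growth of the strain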
Settings: S. cerevisiae deletion strains, growth OD

Measured: normalized growth

CCCCCCCCNC(C)C(O)c1ccc(SC(C)C)cc1 (stereo not drawn)
inactive: locus YHR079C, strain IRE1, stronger effect = lower value 0.911 | locus YIL125W, strain kgd1, stronger effect = lower value 1 | locus YJR066W, strain TOR1, stronger effect = lower value 0.885
0.0483 (active) and 0.892 (inactive): locus YHR030C, strain SLT2, stronger effect = lower value
active: locus YAL021C, strain ccr4, stronger effect = lower value 0.0594 | locus YAL026C, strain drs2, stronger effect = lower value 0.0595 | locus YAL030W, strain snc1, stronger effect = lower value 0.0546 | locus YBL061C, strain skt5, stronger effect = lower value 0.0571 | locus YBR009C, strain hhf1, stronger effect = lower value 0.0563 | locus YBR021W, strain FUR4, stronger effect = lower value 0.0834 | locus YBR023C, strain chs3, stronger effect = lower value 0.0584 | locus YBR171W, strain sec66, stronger effect = lower value 0.0741 | locus YBR229C, strain ROT2, stronger effect = lower value 0.0441 | locus YBR231C, strain swc5, stronger effect = lower value 0.0585 | locus YBR279W, strain paf1, stronger effect = lower value 0.0682 | locus YCL011C, strain gbp2, stronger effect = lower value 0.055 | locus YCL016C, strain dcc1, stronger effect = lower value 0.0618 | locus YCL029C, strain bik1, stronger effect = lower value 0.0564 | locus YCL069W, strain vba3, stronger effect = lower value 0.0585 | locus YCR088W, strain abp1, stronger effect = lower value 0.0581 | locus YDL005C, strain med2, stronger effect = lower value 0.0745 | locus YDL035C, strain GPR1, stronger effect = lower value 0.0475 | locus YDL040C, strain nat1, stronger effect = lower value 0.0579 | locus YDL074C, strain BRE1, stronger effect = lower value 0.0735 | locus YDL101C, strain DUN1, stronger effect = lower value 0.0522 | locus YDL134C, strain PPH21, stronger effect = lower value 0.047 | locus YDL185W, strain tfp1, stronger effect = lower value 0.262 | locus YDL192W, strain arf1, stronger effect = lower value 0.0576 | locus YDR001C, strain nth1, stronger effect = lower value 0.06 | locus YDR069C, strain doa4, stronger effect = lower value 0.0584 | locus YDR101C, strain arx1, stronger effect = lower value 0.0541 | locus YDR137W, strain rgp1, stronger effect = lower value 0.0948 | locus YDR150W, strain NUM1, stronger effect = lower value 0.0542 | locus YDR159W, strain sac3, stronger effect = lower value 0.0734 | locus YDR162C, strain NBP2, stronger effect = lower value 0.0459 | locus YDR195W, strain ref2 0.0984 | locus YDR297W, strain sur2, stronger effect = lower value 0.0553 | locus YDR318W, strain mcm21, stronger effect = lower value 0.0585 | locus YDR334W, strain swr1, stronger effect = lower value 0.0597 | locus YDR335W, strain msn5, stronger effect = lower value 0.0583 | locus YDR388W, stronger effect = lower value 0.054 | locus YDR392W, strain spt3, stronger effect = lower value 0.0655 | locus YDR502C, strain sam2, stronger effect = lower value 0.056 | locus YEL003W, strain gim4, stronger effect = lower value 0.0594 | locus YEL037C, strain rad23, stronger effect = lower value 0.0554 | locus YEL061C, strain CIN8 (second series), stronger effect = lower value 0.0597 | locus YEL061C, strain CIN8, stronger effect = lower value 0.0482 | locus YER015W, strain faa2, stronger effect = lower value 0.0595 | locus YER016W, strain bim1, stronger effect = lower value 0.0591 | locus YER110C, stronger effect = lower value 0.0696 | locus YER111C, strain swi4, stronger effect = lower value 0.0814 | locus YER155C, strain BEM2 (second series), stronger effect = lower value 0.0808 | locus YER155C, strain BEM2, stronger effect = lower value 0.0577 | locus YER167W, strain BCK2, stronger effect = lower value 0.0469 | locus YFR010W, strain ubp6, stronger effect = lower value 0.0616 | locus YGL078C, strain dbp3, stronger effect = lower value 0.902 | locus YGL086W, strain mad1, stronger effect = lower value 0.0521 | locus YGL167C, strain pmr1, stronger effect = lower value 0.077 | locus YGL173C, strain kem1, stronger effect = lower value 0.0661 | locus YGL227W, strain vid30, stronger effect = lower value 0.06 | locus YGL240W, strain doc1, stronger effect = lower value 0.0665 | locus YGL248W, strain PDE1, stronger effect = lower value 0.0436 | locus YGL253W, strain hxk2, stronger effect = lower value 0.0517 | locus YGR135W, strain pre9, stronger effect = lower value 0.0567 | locus YGR252W, strain gcn5, stronger effect = lower value 0.109 | locus YHR013C, strain ard1, stronger effect = lower value 0.0967 | locus YHR027C, strain rpn1, stronger effect = lower value 0.0609 | locus YHR079C, strain IRE1 (second series), stronger effect = lower value 0.0545 | locus YHR094C, strain hxt1, stronger effect = lower value 0.0553 | locus YHR129C, strain ARP1, stronger effect = lower value 0.0538 | locus YHR142W, strain chs7, stronger effect = lower value 0.0639 | locus YHR200W, strain rpn10, stronger effect = lower value 0.0572 | locus YIL066C, strain RNR3, stronger effect = lower value 0.0459 | locus YIL073C, strain SPO22, stronger effect = lower value 0.102 | locus YIR030C, strain dcg1, stronger effect = lower value 0.0568 | locus YJL092W, strain hpr5, stronger effect = lower value 0.0567 | locus YJL095W, strain BCK1 (second series), stronger effect = lower value 0.0551 | locus YJL095W, strain BCK1, stronger effect = lower value 0.0554 and 0.787 | locus YJL115W, strain asf1, stronger effect = lower value 0.069 | locus YJL129C, strain trk1, stronger effect = lower value 0.0791 | locus YJL134W, strain LCB3, stronger effect = lower value 0.0468 | locus YJL154C, strain vps35, stronger effect = lower value 0.0585 | locus YJL164C, strain tpk1, stronger effect = lower value 0.0551 | locus YJL166W, strain qcr8, stronger effect = lower value 0.0569 | locus YJL168C, strain set2, stronger effect = lower value 0.0547 | locus YJL187C, strain SWE1 (second series), stronger effect = lower value 0.0448 | locus YJR043C, strain POL32, stronger effect = lower value 0.0599 | locus YJR075W, strain HOC1, stronger effect = lower value 0.0593
